MLL AF4-AF9 inh: blocks AF4 peptide binding to human AF9; P42568; AlphaScreen, biotin-AF4 peptide binding to FLAG-AF9; inhibition, % at 10 µM; 350,000 tested, 0.47% active;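 active = every replicate reaching a set inhibition limit, whatever the replicate mean, cut at about 25% in these data; inconclusive = mean inhibition reaches that limit but some replicates miss it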
ERAP1 HTS inh: blocks human ERAP1 aminopeptidase activity. Q9NZ08. recombinant ERAP1, Leu-AMC fluorescence, 60 min. inhibition, % at 10.7 µM. 340,000 tested, 0.15% active. AID 652197;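 active = mean replicate inhibition of at least 30%, or all replicates individually reaching that 30% level; inactive = mean below 30% and not every replicate reaching it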
DENV2 CPE rescue: inhibitors of DENV2 cytopathic effect; DENV2-infected cells, cytopathic effect rescue, plate reader; AID 651640; CPE inhibition, % at 9.99 µM; 350,000 tested, 1.7% active; in the data active = CPE inhibition above about 20%, passing the limit was not always enough; inconclusive = no clear call, values can overlap the other calls; tested in BHK-21 cells
RAD52 anneal inh: inhibitors of human RAD52 DNA annealing. inhibition, % at 18.7 µM. P43351. recombinant RAD52 DNA annealing, FRET fluorescence. 360,000 tested, 0.46% active. AID 651710;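 active = every replicate showing at least 50% inhibition; inconclusive = mean inhibition at least 50% but not in every replicate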
Target sequence (P43351 whole entry, looked up): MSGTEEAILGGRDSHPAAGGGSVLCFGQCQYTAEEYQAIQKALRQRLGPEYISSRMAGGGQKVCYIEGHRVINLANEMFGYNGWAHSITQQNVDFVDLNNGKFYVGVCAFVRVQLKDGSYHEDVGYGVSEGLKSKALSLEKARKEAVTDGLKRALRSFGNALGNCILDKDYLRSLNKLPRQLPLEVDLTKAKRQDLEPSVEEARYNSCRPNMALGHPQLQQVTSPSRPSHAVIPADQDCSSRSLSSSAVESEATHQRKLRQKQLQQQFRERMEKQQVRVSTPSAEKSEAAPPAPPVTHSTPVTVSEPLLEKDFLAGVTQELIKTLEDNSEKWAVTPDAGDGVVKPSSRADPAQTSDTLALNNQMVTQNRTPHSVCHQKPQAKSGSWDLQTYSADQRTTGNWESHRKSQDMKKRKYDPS
FGF22 binding-1: FGF22 (human) thermal shift binding; Q9HCT0; 340,000 tested, 1.5% active; activity (Tm shift, normalised), % at 9.99 µM; recombinant FGF22 thermal shift, SYPRO orange fluorescence; percent of sucrose octasulfate shift, DMSO zero;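 active = mean Tm shift, scaled 0 neutral to 100 positive control, at about 1.3% or above, every replicate too, limit read from the data; inconclusive = no clear call, values can overlap the other calls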
Target sequence (Q9HCT0 whole entry, looked up): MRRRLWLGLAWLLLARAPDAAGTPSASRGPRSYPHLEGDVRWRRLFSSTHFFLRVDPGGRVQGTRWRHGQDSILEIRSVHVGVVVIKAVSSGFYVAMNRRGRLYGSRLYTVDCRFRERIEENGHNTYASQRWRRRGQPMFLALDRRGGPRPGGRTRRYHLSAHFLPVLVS
FGF22 binding-2: binders of human FGF22 by thermal shift; shares compounds with FGF22 binding-1; recombinant FGF22 thermal shift, SYPRO orange fluorescence; thermal shift activity, °C (ΔTm) at 38 µM; 1,000 tested, 2% active; AID 720646;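 active = fitted rise in melting shift crosses a set limit at or below the top valid dose tested; inconclusive = flat fit at mid-level activity, or a poor quality fit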
FGF22 TSA DP: FGF22 (human) binding by thermal shift | AID 743017 | shares compounds with FGF22 binding-1 | Thermal shift assay, SYPRO orange, melting temperature shift | 50 tested, under 10 active | Tm shift (activity), % at 38 µM;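 active = compounds whose fitted dose curve of melting temperature shift rises past a set threshold within the tested doses; inconclusive = flat curve at moderate activity, or poor curve fit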
TSA no protein: counter-screen for FGF22 binders: compound-only thermal shift, no protein. AID 743019. 1,000 tested, 2% active. shares compounds with FGF22 binding-1. compound-only SYPRO orange thermal shift counter-screen. AC50, µM (doses to about 38 µM);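 active = rising signal whose fitted curve reaches the 0.54 level within the top valid dose, showing a melting point, actives reach about 13 µM in these data; inactive = the rest, including activity in the opposite direction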; note: value is where the raw curve crosses a fixed level and not half-maximal
Of the large screens only hits and unclear results are named; the others gave an inactive call (follow-up assays come after a bar, where shown). This is a sample that favours compounds with a hit; in the whole collection about 4% have one here.

Cc1ccc(OCCCC(=O)Nc2ccc(S(=O)(=O)N3CCOCC3)cc2)cc1	FGF22 binding-1 2.5 | FGF22 binding-2 inactive | FGF22 TSA DP inactive | TSA no protein inactive
O=C(N/N=C/c1c[nH]c2ccc(Br)cc12)C1CC1	FGF22 binding-1 2.2 | FGF22 binding-2 inactive | TSA no protein inactive
C/C(CC(=O)Nc1ccc2c(c1)OCCO2)=N\NC(=O)COc1ccc(C)cc1Br	FGF22 binding-1 2.9 | FGF22 binding-2 inactive | TSA no protein inactive
CO[C@@H]1CN(C)C(=O)c2cc(C#N)ccc2OC[C@H]2O[C@H](CC[C@H]2OC)CCN(C)C(=O)[C@H]1C	none
C[C@H](NC(=O)C[C@@H]1CC[C@@H](NC(=O)Nc2ccc3c(c2)OCO3)[C@@H](CO)O1)c1ccccc1	FGF22 binding-1 6.9 | FGF22 binding-2 inactive | TSA no protein inactive
CCCC#Cc1ccc2c(c1)O[C@@H](CN(C)C(=O)CC1CC1)[C@H](C)CN([C@@H](C)CO)S2(=O)=O	none
O=C(C[C@@H]1CC[C@H](NC(=O)CC2CC2)[C@H](CO)O1)NCc1ccccc1	DENV2 CPE rescue inconclusive (no result: MLL AF4-AF9 inh, ERAP1 HTS inh, FGF22 binding-1)
COc1ccc(-c2ccc([C@H]3[C@H](C#N)N(C(=O)NC4CCCC4)[C@H]3CO)cc2)cc1	none
CC(=O)N1CCN(C(=O)COc2ccccc2C(=O)Nc2ccccc2)CC1	FGF22 binding-1 43
CCCN(C)C[C@H]1OCCCC[C@@H](C)Oc2ccc(NS(=O)(=O)c3ccc(C)cc3)cc2C(=O)N([C@H](C)CO)C[C@H]1C	none
CCNC(=O)Nc1ccc2c(c1)C(=O)N(C)[C@@H]1CC[C@@H](CC(=O)NCc3ccccc3F)O[C@H]1CO2	none (no result: FGF22 binding-1)
CC(C)(C)NC(=O)C(c1cccc2ccccc12)n1c(=O)c(-c2ccco2)nc2ccccc21 (stereo not drawn)	none (no result: ERAP1 HTS inh)
COc1ccc(Br)cc1S(=O)(=O)Nc1ncccc1C	FGF22 binding-1 1.5 | FGF22 binding-2 inactive | TSA no protein inactive
CCOC(=O)NC1CCc2cc(OC)c(OC)c(OC)c2-c2ccc(SC)c(=O)cc21 (stereo not drawn)	DENV2 CPE rescue inconclusive
CCN1CCC[C@H]1CNC(=O)c1c(OC)ccc(Br)c1OC	none
O=C(NC1CC1)c1cccc(NC(=O)c2cnn(-c3ccccc3)n2)c1	FGF22 binding-1 1.4 (no result: DENV2 CPE rescue) | FGF22 binding-2 inactive | TSA no protein inactive
Cc1ccccc1-c1ccccc1[C@@H]1[C@@H](C#N)N(C(=O)c2ccccc2)[C@H]1CO	FGF22 binding-1 1.3 | FGF22 binding-2 inactive | TSA no protein inactive
COc1ccc(/C=N/n2cnnc2)cc1Br	none
OC1(CC#CCN2CCCCC2)c2ccccc2-c2ccccc21	none (no result: MLL AF4-AF9 inh)
CC(C)C#Cc1ccc([C@@H]2[C@@H](CO)N3C(=O)CN(C(=O)C4CCCCC4)C[C@@H]23)cc1	FGF22 binding-1 1.3 | FGF22 binding-2 inactive | TSA no protein inactive
Cn1c(SCC(=O)Nc2ccccc2F)nnc1-c1cccnc1	none (no result: ERAP1 HTS inh)
Cc1cc(C)n(-c2ccc(C(=O)Nc3cccnc3Cl)cc2)n1	FGF22 binding-1 43.1
Cc1cccc(C)c1OCC(C)N (stereo not drawn)	none
CCc1cc(Cn2nc(C(=O)O)cc2-c2ccccc2)on1	none
COCC(=O)N1CC2(C1)[C@H](c1ccccc1)[C@@H](CO)N2C(=O)NC1CCCC1	FGF22 binding-1 1.3 | FGF22 binding-2 inactive | TSA no protein inactive
O=[N+]([O-])c1cc(CS(=O)(=O)Oc2ccc(Cl)cc2)c(O)c([N+](=O)[O-])c1	FGF22 binding-1 1.4 | FGF22 binding-2 inactive | TSA no protein inactive
Cc1ccc2sc(C)[n+](CCCS(=O)(=O)[O-])c2c1	none
Cc1ccc2c(c1)sc(C)[n+]2CCCS(=O)(=O)[O-]	FGF22 binding-1 43
COc1ccc(NC(=O)c2[nH]ncc2[N+](=O)[O-])cc1	FGF22 binding-1 1.4 | FGF22 binding-2 inactive | TSA no protein inactive
COc1ccc(NC(=O)Nc2ccc3c(c2)C(=O)N([C@H](C)CO)C[C@@H](C)[C@@H](CN(C)C(=O)Nc2ccc4c(c2)OCO4)OCCCC[C@@H](C)O3)cc1	none
CC(=O)NCC(=O)NC1CCCc2c1cnn2-c1ccc(C(C)(C)C)cc1 (stereo not drawn)	DENV2 CPE rescue 30.7
Cc1[nH]c2ccccc2c1C(=O)C(=O)NCCOc1ccccc1	FGF22 binding-1 17.1 | FGF22 binding-2 inactive | TSA no protein inactive
Cn1nnnc1SCC(=O)Nc1cccc([N+](=O)[O-])c1	none
Cc1noc(C)c1S(=O)(=O)Nc1ccc2c(c1)C(=O)N([C@@H](C)CO)C[C@@H](C)[C@H](CN(C)C(=O)Nc1ccccc1)OCCCC[C@@H](C)O2	DENV2 CPE rescue 97
CCCCn1cnc2c(SCc3cccc(F)c3)nc(N)nc21	FGF22 binding-1 23.1 | FGF22 binding-2 inactive | TSA no protein inactive
CCN1C(=O)C(CC(=O)Nc2ccc(OC)cc2)N(CCc2ccc(OC)cc2)C1=S (stereo not drawn)	FGF22 binding-1 1.6 | FGF22 binding-2 inactive | TSA no protein inactive
C/C(CC(=O)Nc1ccccc1Cl)=N\NC(=O)C(=O)NCCO	none
CCC(=O)N1[C@H](CO)[C@@H](c2ccccc2)C12CN(C(=O)c1cnccn1)C2	FGF22 binding-1 1.3 | FGF22 binding-2 inactive | TSA no protein inactive
CC1(C(=O)NS(=O)(=O)c2cccc(Cl)c2)CCN1C(=O)Cc1ccc(-c2ccccc2)cc1 (stereo not drawn)	FGF22 binding-1 1.9 | FGF22 binding-2 inactive | TSA no protein inactive
CC(=O)NC(Cc1c[nH]c2ccccc12)C(=O)NCCc1ccccn1 (stereo not drawn)	FGF22 binding-1 1.6 | FGF22 binding-2 inactive | TSA no protein inactive
Cc1[nH]c2ccccc2c1C(=O)NS(=O)(=O)Nc1ccc(Cl)cc1	FGF22 binding-1 1.6 | FGF22 binding-2 inactive | FGF22 TSA DP inactive | TSA no protein inactive
COc1cc(C2NCC(c3ccc(Cl)cc3Cl)c3c2[nH]c2ccccc32)cc(OC)c1OC (stereo not drawn)	DENV2 CPE rescue inconclusive
C[C@@H]1CN([C@H](C)CO)C(=O)c2cc(NC(=O)CCC(F)(F)F)ccc2O[C@@H](C)CCCCO[C@@H]1CN(C)S(=O)(=O)c1cccs1	none
CC(C)NC(=O)Nc1ccc2c(c1)C(=O)N([C@H](C)CO)C[C@@H](C)[C@@H](CN(C)C(=O)Nc1ccccc1)OCCCC[C@@H](C)O2	FGF22 binding-1 2.6 | FGF22 binding-2 inactive | TSA no protein inactive
CC(OC(=O)c1ccccc1)C(=O)NCCC1=CCCCC1 (stereo not drawn)	FGF22 binding-1 1.6 | FGF22 binding-2 inactive | TSA no protein inactive
COC(=O)[C@@]12C[C@@H](CC(=O)NCc3cccc(C(F)(F)F)c3)C(=O)N(Cc3ccccc3)C1=CCC(C)(C)C2	none

Assay outcomes (PubChem BioAssay)
